# Reference: ChEMBL document CHEMBL1961873, “Compounds: GSK PKIS; Assays: Nanosyn kinase panel” (2012)
# How the values were obtained:
# [1] = biological target: Ribosomal protein S6 kinase alpha-6 (Homo sapiens) (UniProt Q9UK32); conditions: at 1 µM;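 also: each value is a mean inhibition of RSK4 from a GSK PKIS panel screen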
# [2] = biological target: T1, Serine/threonine-protein kinase Sgk1 (Homo sapiens) (UniProt O00141); conditions: at 0.1 µM
# T1 sequence (whole entry): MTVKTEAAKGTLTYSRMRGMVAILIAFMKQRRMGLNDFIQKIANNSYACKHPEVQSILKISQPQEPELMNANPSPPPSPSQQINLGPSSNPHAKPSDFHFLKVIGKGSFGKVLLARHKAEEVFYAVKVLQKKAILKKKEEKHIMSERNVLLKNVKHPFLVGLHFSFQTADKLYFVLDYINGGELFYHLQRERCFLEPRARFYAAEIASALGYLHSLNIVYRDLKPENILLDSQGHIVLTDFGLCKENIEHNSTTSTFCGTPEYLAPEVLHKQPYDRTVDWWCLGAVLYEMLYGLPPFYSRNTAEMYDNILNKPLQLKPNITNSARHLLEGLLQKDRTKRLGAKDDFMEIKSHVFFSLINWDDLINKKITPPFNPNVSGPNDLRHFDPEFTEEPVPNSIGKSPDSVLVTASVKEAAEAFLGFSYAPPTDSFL
# [3] = biological target: T1, Serine/threonine-protein kinase Sgk1 (Homo sapiens); conditions: at 1 µM
# [4] = biological target: T2, Serine/threonine-protein kinase Sgk2 (Homo sapiens) (UniProt Q9HBY8); conditions: at 0.1 µM
# T2 sequence (whole entry): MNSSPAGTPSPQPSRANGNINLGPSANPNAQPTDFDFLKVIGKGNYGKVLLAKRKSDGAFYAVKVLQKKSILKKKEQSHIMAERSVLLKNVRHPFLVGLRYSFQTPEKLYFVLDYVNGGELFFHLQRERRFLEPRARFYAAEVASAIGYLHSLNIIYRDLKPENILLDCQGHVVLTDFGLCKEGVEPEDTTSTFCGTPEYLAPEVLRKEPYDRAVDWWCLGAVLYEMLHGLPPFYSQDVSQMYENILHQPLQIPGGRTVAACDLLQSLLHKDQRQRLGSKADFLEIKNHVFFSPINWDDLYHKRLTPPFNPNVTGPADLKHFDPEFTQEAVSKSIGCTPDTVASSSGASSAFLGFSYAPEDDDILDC
# [5] = biological target: T2, Serine/threonine-protein kinase Sgk2 (Homo sapiens); conditions: at 1 µM
# [6] = biological target: T3, Serine/threonine-protein kinase Sgk3 (Homo sapiens) (UniProt Q96BR1); conditions: at 0.1 µM
# T3 sequence (whole entry): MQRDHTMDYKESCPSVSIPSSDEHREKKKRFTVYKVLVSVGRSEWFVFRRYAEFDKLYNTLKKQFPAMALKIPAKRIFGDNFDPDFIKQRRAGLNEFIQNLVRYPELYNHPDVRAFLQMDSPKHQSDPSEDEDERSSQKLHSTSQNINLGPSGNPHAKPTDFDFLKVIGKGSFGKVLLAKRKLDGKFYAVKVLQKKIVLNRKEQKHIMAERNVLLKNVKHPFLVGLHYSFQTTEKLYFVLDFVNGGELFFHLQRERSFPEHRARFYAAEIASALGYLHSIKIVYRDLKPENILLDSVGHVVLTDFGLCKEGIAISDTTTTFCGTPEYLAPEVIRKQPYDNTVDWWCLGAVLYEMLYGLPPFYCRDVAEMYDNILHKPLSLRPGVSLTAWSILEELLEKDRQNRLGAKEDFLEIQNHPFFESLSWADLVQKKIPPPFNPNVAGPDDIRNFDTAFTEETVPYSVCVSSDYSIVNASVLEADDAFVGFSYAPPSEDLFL
# [7] = biological target: T3, Serine/threonine-protein kinase Sgk3 (Homo sapiens); conditions: at 1 µM
# [8] = biological target: 5'-AMP-activated protein kinase catalytic subunit alpha-1 (Homo sapiens) (UniProt Q13131); conditions: at 0.1 µM
# 5'-AMP-activated protein kinase catalytic subunit alpha-1 (Homo sapiens), sequence (Q13131 whole entry, looked up): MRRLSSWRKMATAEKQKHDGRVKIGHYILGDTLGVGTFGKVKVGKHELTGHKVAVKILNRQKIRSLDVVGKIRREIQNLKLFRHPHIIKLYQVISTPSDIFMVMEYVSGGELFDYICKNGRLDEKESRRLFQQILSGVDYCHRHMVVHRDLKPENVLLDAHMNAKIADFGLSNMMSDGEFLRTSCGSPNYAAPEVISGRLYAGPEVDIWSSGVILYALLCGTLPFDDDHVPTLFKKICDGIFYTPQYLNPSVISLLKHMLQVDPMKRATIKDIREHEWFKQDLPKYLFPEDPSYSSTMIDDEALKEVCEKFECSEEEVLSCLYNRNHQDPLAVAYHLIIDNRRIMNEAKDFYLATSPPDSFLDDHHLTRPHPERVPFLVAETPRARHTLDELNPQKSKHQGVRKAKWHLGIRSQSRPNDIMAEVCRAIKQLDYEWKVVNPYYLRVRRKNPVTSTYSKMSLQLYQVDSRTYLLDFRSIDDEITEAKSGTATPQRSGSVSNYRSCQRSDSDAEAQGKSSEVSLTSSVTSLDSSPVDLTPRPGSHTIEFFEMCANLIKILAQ
# [9] = biological target: 5'-AMP-activated protein kinase catalytic subunit alpha-1 (Homo sapiens) (UniProt Q13131); conditions: at 1 µM
# [10] = biological target: 5'-AMP-activated protein kinase catalytic subunit alpha-2 (Homo sapiens) (UniProt P54646); conditions: at 0.1 µM
# 5'-AMP-activated protein kinase catalytic subunit alpha-2 (Homo sapiens), sequence (P54646 whole entry, looked up): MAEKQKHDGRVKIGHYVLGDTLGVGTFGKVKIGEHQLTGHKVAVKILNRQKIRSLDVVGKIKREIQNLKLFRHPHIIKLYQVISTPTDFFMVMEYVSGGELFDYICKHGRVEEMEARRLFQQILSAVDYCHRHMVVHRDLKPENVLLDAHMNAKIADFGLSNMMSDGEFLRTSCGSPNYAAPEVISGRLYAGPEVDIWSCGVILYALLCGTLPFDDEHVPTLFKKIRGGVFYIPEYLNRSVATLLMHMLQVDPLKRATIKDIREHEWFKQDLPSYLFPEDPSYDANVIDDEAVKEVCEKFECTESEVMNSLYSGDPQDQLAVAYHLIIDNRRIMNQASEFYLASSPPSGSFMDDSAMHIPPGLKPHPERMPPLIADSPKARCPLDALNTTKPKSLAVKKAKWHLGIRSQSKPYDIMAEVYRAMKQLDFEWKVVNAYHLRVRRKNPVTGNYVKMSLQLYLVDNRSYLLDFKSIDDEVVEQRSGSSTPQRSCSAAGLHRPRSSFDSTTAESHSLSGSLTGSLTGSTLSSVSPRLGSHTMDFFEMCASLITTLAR
# [11] = biological target: 5'-AMP-activated protein kinase catalytic subunit alpha-2 (Homo sapiens) (UniProt P54646); conditions: at 1 µM
# [12] = biological target: T4, NUAK family SNF1-like kinase 1 (Homo sapiens) (UniProt O60285); conditions: at 0.1 µM
# T4 sequence (whole entry): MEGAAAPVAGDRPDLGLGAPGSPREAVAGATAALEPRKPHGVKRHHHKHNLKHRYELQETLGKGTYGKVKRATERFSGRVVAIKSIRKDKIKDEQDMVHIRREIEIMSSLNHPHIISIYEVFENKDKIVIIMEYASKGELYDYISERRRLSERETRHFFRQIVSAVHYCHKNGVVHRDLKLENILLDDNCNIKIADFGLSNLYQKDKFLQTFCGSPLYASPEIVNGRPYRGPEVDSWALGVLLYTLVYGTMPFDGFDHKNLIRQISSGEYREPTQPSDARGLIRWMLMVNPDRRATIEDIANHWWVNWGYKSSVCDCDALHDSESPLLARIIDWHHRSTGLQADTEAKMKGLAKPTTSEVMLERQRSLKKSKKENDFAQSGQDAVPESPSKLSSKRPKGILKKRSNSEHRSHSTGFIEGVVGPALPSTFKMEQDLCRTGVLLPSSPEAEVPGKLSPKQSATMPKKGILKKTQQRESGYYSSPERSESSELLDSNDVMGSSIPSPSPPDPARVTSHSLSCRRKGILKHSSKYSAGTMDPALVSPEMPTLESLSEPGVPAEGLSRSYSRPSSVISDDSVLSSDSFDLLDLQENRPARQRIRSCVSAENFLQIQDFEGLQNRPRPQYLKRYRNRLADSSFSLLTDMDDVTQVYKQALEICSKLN
# [13] = biological target: T4, NUAK family SNF1-like kinase 1 (Homo sapiens); conditions: at 1 µM
# [14] = biological target: T5, Serine/threonine-protein kinase BRSK1 (Homo sapiens) (UniProt Q8TDC3); conditions: at 0.1 µM
# T5 sequence (whole entry): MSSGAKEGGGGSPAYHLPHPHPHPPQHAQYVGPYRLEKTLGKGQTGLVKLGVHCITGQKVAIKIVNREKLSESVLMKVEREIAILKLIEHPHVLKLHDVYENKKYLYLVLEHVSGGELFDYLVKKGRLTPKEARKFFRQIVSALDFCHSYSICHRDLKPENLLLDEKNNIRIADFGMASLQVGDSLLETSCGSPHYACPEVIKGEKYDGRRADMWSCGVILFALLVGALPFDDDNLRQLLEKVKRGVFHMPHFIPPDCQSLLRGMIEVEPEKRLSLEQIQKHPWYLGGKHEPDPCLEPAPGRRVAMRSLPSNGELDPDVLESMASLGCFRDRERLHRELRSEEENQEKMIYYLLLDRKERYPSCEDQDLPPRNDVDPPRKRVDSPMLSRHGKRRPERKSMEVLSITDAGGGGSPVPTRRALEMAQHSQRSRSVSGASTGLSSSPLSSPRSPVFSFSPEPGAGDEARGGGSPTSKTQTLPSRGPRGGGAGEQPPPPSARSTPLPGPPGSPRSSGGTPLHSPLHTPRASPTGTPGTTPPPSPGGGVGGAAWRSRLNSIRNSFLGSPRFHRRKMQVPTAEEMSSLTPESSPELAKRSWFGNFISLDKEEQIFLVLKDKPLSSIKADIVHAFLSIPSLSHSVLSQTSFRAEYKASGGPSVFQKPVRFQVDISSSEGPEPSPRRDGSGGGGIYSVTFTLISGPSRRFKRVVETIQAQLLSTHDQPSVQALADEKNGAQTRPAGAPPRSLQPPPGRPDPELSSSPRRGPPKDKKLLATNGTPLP
# [15] = biological target: T5, Serine/threonine-protein kinase BRSK1 (Homo sapiens); conditions: at 1 µM
# [16] = biological target: T6, Serine/threonine-protein kinase BRSK2 (Homo sapiens) (UniProt Q8IWQ3); conditions: at 0.1 µM
# T6 sequence (whole entry): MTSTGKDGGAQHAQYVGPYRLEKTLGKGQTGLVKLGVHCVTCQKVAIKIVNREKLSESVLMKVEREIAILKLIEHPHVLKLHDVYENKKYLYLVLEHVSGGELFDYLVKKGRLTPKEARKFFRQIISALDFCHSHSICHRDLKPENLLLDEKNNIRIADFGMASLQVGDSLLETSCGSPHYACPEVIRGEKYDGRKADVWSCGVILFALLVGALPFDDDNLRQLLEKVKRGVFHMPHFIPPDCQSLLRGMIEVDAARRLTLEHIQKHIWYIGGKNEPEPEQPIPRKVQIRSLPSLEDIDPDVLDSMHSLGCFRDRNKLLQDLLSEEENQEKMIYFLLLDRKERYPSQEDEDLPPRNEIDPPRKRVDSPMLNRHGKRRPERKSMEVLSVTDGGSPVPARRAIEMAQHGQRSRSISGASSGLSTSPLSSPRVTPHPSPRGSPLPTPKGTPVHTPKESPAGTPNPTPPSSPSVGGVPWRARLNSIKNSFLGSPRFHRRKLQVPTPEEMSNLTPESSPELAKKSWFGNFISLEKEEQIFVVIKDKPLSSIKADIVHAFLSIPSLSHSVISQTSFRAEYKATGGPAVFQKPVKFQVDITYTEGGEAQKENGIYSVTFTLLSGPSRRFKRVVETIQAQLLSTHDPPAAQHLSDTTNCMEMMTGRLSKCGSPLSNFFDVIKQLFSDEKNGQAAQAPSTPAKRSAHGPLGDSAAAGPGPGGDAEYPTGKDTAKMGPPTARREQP
# [17] = biological target: T6, Serine/threonine-protein kinase BRSK2 (Homo sapiens); conditions: at 1 µM
# [18] = biological target: Calcium/calmodulin-dependent protein kinase type 1D (Homo sapiens) (UniProt Q8IU85); conditions: at 0.1 µM
# Calcium/calmodulin-dependent protein kinase type 1D (Homo sapiens), sequence (Q8IU85 whole entry, looked up): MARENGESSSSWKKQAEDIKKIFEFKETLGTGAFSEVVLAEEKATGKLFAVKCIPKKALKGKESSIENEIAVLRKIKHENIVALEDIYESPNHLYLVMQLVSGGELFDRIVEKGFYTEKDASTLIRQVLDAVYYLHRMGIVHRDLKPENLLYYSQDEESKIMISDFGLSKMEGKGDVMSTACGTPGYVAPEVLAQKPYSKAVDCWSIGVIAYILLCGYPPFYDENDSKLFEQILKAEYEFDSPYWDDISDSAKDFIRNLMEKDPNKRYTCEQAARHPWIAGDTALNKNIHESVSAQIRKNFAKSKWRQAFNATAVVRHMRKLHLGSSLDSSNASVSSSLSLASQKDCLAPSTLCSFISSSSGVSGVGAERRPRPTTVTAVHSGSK
# [19] = biological target: Calcium/calmodulin-dependent protein kinase type 1D (Homo sapiens) (UniProt Q8IU85); conditions: at 1 µM
# [20] = biological target: Calcium/calmodulin-dependent protein kinase type II subunit alpha (Homo sapiens) (UniProt Q9UQM7); conditions: at 0.1 µM;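 also: reported values are averages (mean inhibition of CAMK2A)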
# Calcium/calmodulin-dependent protein kinase type II subunit alpha (Homo sapiens), sequence (Q9UQM7 whole entry): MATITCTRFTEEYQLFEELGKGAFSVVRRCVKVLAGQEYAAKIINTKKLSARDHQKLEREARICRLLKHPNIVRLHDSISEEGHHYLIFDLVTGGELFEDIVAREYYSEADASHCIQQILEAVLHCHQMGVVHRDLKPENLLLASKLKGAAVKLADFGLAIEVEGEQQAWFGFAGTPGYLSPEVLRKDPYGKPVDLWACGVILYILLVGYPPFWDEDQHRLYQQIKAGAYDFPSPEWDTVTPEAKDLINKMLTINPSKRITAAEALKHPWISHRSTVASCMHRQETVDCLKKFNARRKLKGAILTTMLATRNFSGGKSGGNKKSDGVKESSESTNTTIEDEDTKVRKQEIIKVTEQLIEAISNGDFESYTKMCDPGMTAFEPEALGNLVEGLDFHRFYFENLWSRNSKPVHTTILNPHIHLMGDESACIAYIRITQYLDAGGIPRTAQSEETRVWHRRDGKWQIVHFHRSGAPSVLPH
# Ribosomal protein S6 kinase alpha-6 (Homo sapiens), sequence (Q9UK32 whole entry): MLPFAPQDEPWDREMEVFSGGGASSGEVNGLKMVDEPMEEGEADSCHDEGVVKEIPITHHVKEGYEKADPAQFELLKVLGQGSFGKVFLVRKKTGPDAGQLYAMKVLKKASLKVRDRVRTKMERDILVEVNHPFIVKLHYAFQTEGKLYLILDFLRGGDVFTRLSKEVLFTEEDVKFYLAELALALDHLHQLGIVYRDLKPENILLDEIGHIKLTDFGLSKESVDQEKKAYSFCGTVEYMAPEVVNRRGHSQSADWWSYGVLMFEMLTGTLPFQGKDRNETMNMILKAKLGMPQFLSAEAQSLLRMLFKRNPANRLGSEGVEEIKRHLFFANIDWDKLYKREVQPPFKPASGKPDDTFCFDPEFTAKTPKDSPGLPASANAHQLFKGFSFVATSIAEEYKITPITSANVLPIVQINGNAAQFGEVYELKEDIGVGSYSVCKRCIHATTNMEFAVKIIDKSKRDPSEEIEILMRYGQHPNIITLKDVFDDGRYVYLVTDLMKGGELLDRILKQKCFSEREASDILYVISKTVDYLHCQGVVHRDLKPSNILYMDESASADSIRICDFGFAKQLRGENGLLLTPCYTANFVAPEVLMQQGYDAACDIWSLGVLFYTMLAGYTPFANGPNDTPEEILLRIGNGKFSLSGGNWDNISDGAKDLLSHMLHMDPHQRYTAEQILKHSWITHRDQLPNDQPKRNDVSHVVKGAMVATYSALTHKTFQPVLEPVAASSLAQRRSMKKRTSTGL
smiles,measurement,setting,value
Fc1ccc(-c2ncn(C3CCNCC3)c2-c2ccnc(Oc3ccc(F)c(F)c3)n2)cc1,inhibition,[1],-0.02%
same,inhibition,[2],1.79%
same,inhibition,[3],3.94%
same,inhibition,[4],3.89%
same,inhibition,[5],3.96%
same,inhibition,[6],2.65%
same,inhibition,[7],2.26%
same,inhibition,[8],4.6%
same,inhibition,[9],5.31%
same,inhibition,[10],3.75%
same,inhibition,[11],4.77%
same,inhibition,[12],2.44%
same,inhibition,[13],6.58%
same,inhibition,[14],1.29%
same,inhibition,[15],3.93%
same,inhibition,[16],3.75%
same,inhibition,[17],5.29%
same,inhibition,[18],-1.15%
same,inhibition,[19],-1.08%
same,inhibition,[20],2.48%
